Compound activity deposited in PubChem BioAssay by National Center for Advancing Translational Sciences (NCATS).
The list is not random: actives were taken first. Their share in the collection is about 12%.
L3MBTL1 inh: blocks human L3MBTL1; AID 485360; 230,000 tested, 0.66% active; AlphaScreen L3MBTL1–H3K9me1 peptide binding; Q9Y468; Potency, µM (top dose mostly 57.1 µM), inactives show top-dose activity, negative = inhibition, actives largely listed as inhibitors; also: % is scaled to controls: 0 for no effect and ±100 for the full control effect; nearly all actives have a fitted effect of over 60% in size
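L3MBTL1 (50 nM) pre-complexed 30 min with biotinylated H3(1-15)K9me1 peptide (75 nM), then compounds added for 30 min at room temperature; AlphaScreen streptavidin donor/nickel chelate acceptor beads (10 ug/mL final) read after 30 min dark incubation.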
G9a block: G9a (human) methyltransferase inhibition. Q96KQ7. G9a H3K9 monomethylation, AlphaScreen, 2 h. 350,000 tested, 8.8% active. Potency, µM (top dose mostly 102 µM), for the others: at the top dose activity, negative = inhibition, actives largely listed as inhibitors; also: % is scaled to controls: 0 for no effect and ±100 for the full control effect; nearly all actives have a fitted effect of over 75% in size
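G9a (20 nM) preincubated 15 min RT with compounds, then 500 nM biotinylated H3K9 peptide and 20 uM SAM added; 2 h RT reaction. Monomethyl-H3K9 product detected by AlphaScreen with anti-H3K9me1 antibody, streptavidin donor and anti-rabbit IgG acceptor beads.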
JMJD2A Tudor: blocks the human JMJD2A Tudor domain. Potency, µM (doses to about 114 µM), inactives show top-dose activity change, negative = inhibition, usual class: inhibitors. 390,000 tested, 4.4% active. AlphaScreen JMJD2A-Tudor / H3K4me3 peptide binding; also: % is scaled to controls: 0 for no effect and ±100 for the full control effect; nearly all actives have a fitted effect of over 50% in size
BAZ2B block: blocks human BAZ2B | AlphaScreen BAZ2B-H3K14Ac peptide displacement | 360,000 tested, 4.4% active | Potency, µM (top dose mostly 114 µM), inactives show at the highest dose activity change, negative = inhibition, actives largely listed as inhibitors | AID 504333; also: % is scaled to controls: 0 for no effect and ±100 for the full control effect; nearly all actives have a fitted effect of over 60% in size
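Inhibition is scored as reduced AlphaScreen emission. The BAZ2B/b-H3(5-23)K14Ac complex (50 nM each) in PBS pH 7.4, 0.01% Tween-20 meets compound (up to 110 uM) for 30 min at RT before bead addition.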
HP1b chromo inh: HP1-beta chromodomain-methylated histone interaction inhibition; P83916; AlphaScreen HP1-beta / biotin-H3K9me3 peptide binding; Potency, µM (titrated, usually from 114 µM), inactives show top-dose activity change, negative = inhibition, most hits filed as inhibitors; 390,000 tested, 0.56% active; AID 540317; also: nearly all actives have a fitted effect of over 70% in size
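AlphaScreen: HP1-beta (50 nM) preformed 30 min with biotin-H3(1-18)K9me3 peptide (50 nM) in PBS pH 7.4, 0.01% Tween-20. Compound added for 30 min at RT, then streptavidin donor/nickel chelate acceptor beads (10 ug/mL) for 30 min.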
Sfp PPTase inh: Sfp phosphopantetheinyl transferase inhibition; Biochemical Sfp PPTase activity, qHTS; Potency, µM, inactives show largest response in the series, negative = inhibition, hits mostly inhibitors; 310,000 tested, 3.5% active; AID 1490;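 also: the enzyme is Sfp with the accession as filed and its product quenches rhodamine fluorescence; 0% = enzyme reaction without inhibitor and -100% = no enzyme wells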
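Fluorescence-quenching assay: 15 nM Sfp-PPTase preincubated 15 min at room temperature with compound, then 5 uM rhodamine-CoA and 12.5 uM BHQ-2-labelled YbbR peptide added. Fluorescence (ex 525/em 598 nm) read at start and after 30 min; difference gives rate.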
Starred values were filed as active, the others as inactive; [ ] = remark or other dose. Calls follow the shape of the dose curve; as a rule, active = well fitted curve in the direction sought with a large enough effect; inconclusive = small, poorly fitted or top-dose-only effect, or another doubt; inactive = no such curve, though single readings can be large; an effect the other way counts as inactive or inconclusive. Potency is read from the fitted curve at half-maximal effect.

`O=C(Nc1c(Cl)cccc1Cl)c1cccc2c1C(=O)N(C1CCCCC1)C2` gave G9a block 0%[59 µM], JMJD2A Tudor -9% and HP1b chromo inh 28%.
`Cc1ccc2c(CNC3CCCC3)c(C(=O)O)n(Cc3ccc(F)cc3)c2c1` gave G9a block -1%[59 µM], JMJD2A Tudor 0%, BAZ2B block -32% and HP1b chromo inh 52%.
`COc1ccc(N2CCN(C(=O)CCNS(=O)(=O)c3ccccc3)CC2)cc1` gave L3MBTL1 inh -8%, JMJD2A Tudor inconclusive, BAZ2B block -10%, HP1b chromo inh -13% and Sfp PPTase inh 21%.
`O=C(NCc1ccc(Cl)cc1)c1ccc(CNc2c(N3CCCC3)c(=O)c2=O)cc1` gave G9a block 1%, JMJD2A Tudor -5%, BAZ2B block 0%, HP1b chromo inh 30% and Sfp PPTase inh -1%.
CCc1ccc(-c2cn3c(n2)sc2cc(C(=O)NC4CCCCCC4)ccc23)cc1 was read as G9a block -7%[59 µM], JMJD2A Tudor -10%, BAZ2B block 3% and HP1b chromo inh 5%.
Screening CCc1sc2nc(SCC(=O)Nc3cc(C)on3)n(-c3cccc(OC)c3)c(=O)c2c1C returned L3MBTL1 inh -9%, G9a block -15%, JMJD2A Tudor -15%, BAZ2B block inconclusive, HP1b chromo inh 26% and Sfp PPTase inh 56µM*.
Screening CCCCN=C(NNc1ccc(Br)cc1)C(=O)OCC returned L3MBTL1 inh -12%, G9a block 11µM*, JMJD2A Tudor inconclusive, BAZ2B block inconclusive, HP1b chromo inh -10% and Sfp PPTase inh -3%.
`Fc1ccc(-[n+]2nc(Nc3ccccc3)sc2-c2cccc(Cl)c2Cl)cc1` gave L3MBTL1 inh 3%, JMJD2A Tudor inconclusive, BAZ2B block -36%, HP1b chromo inh 17% and Sfp PPTase inh 1%.
CCOCCCNC(=O)C(c1ccc(C)cc1)N(Cc1ccc2c(c1)OCO2)C(=O)c1ccc(NC(C)=O)cc1 (centres undefined) was read as G9a block 7%[59 µM], JMJD2A Tudor -5%, BAZ2B block 5% and HP1b chromo inh 24%.
CC(=O)N1CC[n+]2c(-c3ccc(Cl)cc3)csc21 was read as L3MBTL1 inh 0%, G9a block 14µM*, JMJD2A Tudor 40µM*, BAZ2B block -33%, HP1b chromo inh 16% and Sfp PPTase inh inconclusive.
Screening Cc1cccc2cc(C#N)c(SCC#N)nc12 returned L3MBTL1 inh 19%, G9a block 25µM*, JMJD2A Tudor -32%, BAZ2B block 1%, HP1b chromo inh 10% and Sfp PPTase inh -1%.
`O=C(NNC(=O)c1csc(-c2cccnc2)n1)c1ccccc1` gave JMJD2A Tudor 2%, BAZ2B block -7%, HP1b chromo inh 37% and Sfp PPTase inh 89µM*.
Screening Cn1c(=O)c2c(ncn2C[C@@H](O)CO)n(C)c1=O returned G9a block 7%[21.5 µM] and Sfp PPTase inh 21%.
For CC1=C(C(=O)Nc2cccc(C(F)(F)F)c2)C(c2ccccc2)n2ncnc2N1 (centres undefined) the results were G9a block -5%[59 µM], JMJD2A Tudor -16%, BAZ2B block -16% and HP1b chromo inh 16%[57 µM].
Screening CCOC(=O)CSc1nc2ccc(NC(=O)c3ccccc3F)cc2s1 returned G9a block -1%[59 µM], JMJD2A Tudor 15%, BAZ2B block 12% and HP1b chromo inh 68%.
`CCOc1ccc(Oc2ccc(Cl)cc2N)cc1` gave L3MBTL1 inh 9%, G9a block 50µM*, JMJD2A Tudor 1%, BAZ2B block inconclusive, HP1b chromo inh 47% and Sfp PPTase inh 5%.
